Laboratory results: PMC7862700, “An all-to-all approach to the identification of sequence-specific readers for epigenetic DNA modifications on cytosine”

Columns and labels:
Assay in all cases: DAPPL (digital affinity profiling via proximity ligation, sequencing); 10 mM Tris-HCl pH 7.5, 50 mM NaCl, 1 mM DTT, 4% glycerol, room temperature, 30 min; GST-TFs on glutathione beads, 16-mer random dsDNA library, 0.1% formaldehyde crosslink after washing; high values mean tight binding
Conditions in all cases: protein: recombinant; tags: N-terminal GST; dsDNA, one strand shown
FLI1 = molecular target: T1, FLI1 (Homo sapiens, UniProt Q01543 1-452)
T1 sequence: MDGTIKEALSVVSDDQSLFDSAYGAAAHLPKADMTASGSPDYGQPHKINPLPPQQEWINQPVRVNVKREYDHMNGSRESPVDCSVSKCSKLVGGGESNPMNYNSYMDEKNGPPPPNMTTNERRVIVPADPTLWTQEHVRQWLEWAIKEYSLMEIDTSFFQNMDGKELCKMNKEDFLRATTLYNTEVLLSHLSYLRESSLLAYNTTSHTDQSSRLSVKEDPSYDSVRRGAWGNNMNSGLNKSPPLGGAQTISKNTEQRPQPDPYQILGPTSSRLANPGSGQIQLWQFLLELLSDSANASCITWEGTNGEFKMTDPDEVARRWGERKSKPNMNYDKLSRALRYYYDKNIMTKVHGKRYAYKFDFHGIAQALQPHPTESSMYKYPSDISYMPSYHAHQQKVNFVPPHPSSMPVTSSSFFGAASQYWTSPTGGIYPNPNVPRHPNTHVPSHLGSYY
Procedure, shortened: (§1)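 Yeast served to express human transcription factors as GST fusions, which were then captured on glutathione beads and labelled with DNA barcodes. Pooled with a tag-only sample, they were incubated with 200 nmole of a 16-mer random double-stranded DNA library for 30 min at room temperature in Tris/NaCl/DTT/glycerol buffer, washed, crosslinked with 0.1% formaldehyde, ligated by proximity, amplified by PCR and sequenced. Dividing each hexamer's read frequency for a factor by its frequency for the tag-only sample gives the binding signal.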

ELK1 = molecular target: T2, ELK1 (Homo sapiens, UniProt P19419 1-428)
T2 sequence: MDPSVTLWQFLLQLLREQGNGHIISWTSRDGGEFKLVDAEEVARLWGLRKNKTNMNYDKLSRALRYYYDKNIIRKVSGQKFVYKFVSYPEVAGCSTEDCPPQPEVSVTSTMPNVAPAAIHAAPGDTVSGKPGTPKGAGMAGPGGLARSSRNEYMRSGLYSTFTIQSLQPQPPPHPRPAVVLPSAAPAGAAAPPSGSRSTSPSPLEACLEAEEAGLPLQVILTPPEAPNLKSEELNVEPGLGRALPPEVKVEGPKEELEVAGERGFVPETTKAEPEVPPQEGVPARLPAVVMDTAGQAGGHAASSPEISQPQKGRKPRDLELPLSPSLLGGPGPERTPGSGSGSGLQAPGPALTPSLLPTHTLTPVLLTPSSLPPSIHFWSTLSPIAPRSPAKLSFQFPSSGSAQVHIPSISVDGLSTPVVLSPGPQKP
Procedure, shortened: as §1

ERG = molecular target: T3, ERG (Homo sapiens, UniProt P11308 1-479)
T3 sequence: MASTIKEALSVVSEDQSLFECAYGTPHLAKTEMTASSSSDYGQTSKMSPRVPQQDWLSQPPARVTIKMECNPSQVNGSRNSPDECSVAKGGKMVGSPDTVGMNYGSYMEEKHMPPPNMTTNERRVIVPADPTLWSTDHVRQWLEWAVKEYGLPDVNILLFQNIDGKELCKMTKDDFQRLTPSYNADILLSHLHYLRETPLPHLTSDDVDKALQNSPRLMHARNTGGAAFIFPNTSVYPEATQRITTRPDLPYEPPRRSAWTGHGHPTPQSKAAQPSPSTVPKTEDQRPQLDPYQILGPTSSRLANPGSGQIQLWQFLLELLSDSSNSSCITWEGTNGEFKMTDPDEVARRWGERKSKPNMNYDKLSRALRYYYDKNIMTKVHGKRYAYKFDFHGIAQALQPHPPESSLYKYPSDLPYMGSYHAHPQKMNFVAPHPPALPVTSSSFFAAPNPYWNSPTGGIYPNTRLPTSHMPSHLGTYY
Procedure, shortened: as §1

ELF1 = ELF1 (Homo sapiens, UniProt P32519 1-619)
Procedure, shortened: as §1

SPI1 = SPI1 (Homo sapiens, UniProt P17947 1-270)
Procedure, shortened: as §1

SPIB = SPIB (Homo sapiens, UniProt Q01892 1-262)
Procedure, shortened: as §1

ELK3 = molecular target: T4, ELK3 (Homo sapiens, UniProt P41970 1-407)
T4 sequence: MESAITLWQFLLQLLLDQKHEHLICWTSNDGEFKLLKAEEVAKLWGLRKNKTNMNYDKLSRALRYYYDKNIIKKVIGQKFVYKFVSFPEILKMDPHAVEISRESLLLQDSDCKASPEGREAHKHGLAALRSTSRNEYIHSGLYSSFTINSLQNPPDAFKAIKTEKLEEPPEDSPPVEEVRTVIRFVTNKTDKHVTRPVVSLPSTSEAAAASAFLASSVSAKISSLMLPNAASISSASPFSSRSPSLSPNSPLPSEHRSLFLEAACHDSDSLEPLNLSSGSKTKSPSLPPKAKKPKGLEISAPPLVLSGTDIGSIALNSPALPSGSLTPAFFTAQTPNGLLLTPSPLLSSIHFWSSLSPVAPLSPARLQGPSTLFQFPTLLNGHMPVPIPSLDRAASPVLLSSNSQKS
Procedure, shortened: as §1

SPIC = molecular target: T5, SPIC (Homo sapiens, UniProt Q8N5J4 1-248)
T5 sequence: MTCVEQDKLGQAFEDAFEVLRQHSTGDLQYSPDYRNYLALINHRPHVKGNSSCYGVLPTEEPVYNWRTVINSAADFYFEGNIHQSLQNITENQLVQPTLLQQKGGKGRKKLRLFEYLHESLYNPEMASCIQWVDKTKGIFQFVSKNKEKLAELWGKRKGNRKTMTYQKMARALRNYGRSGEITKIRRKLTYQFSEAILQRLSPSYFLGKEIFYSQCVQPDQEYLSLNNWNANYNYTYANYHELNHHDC
Procedure, shortened: as §1

ELF4 = ELF4 (Homo sapiens, UniProt Q99607 1-663)
Procedure, shortened: as §1

ETV2 = molecular target: T6, ETV2 (Homo sapiens, UniProt O00321 1-342)
T6 sequence: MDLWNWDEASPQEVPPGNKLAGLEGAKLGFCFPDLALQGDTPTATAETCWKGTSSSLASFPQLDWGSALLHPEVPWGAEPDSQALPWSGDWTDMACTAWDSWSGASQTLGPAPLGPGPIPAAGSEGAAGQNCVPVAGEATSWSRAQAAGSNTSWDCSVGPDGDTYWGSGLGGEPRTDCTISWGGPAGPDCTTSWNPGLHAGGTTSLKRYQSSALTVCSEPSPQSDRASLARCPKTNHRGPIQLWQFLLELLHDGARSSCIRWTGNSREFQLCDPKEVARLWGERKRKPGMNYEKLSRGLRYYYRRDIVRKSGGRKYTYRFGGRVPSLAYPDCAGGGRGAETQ
Procedure, shortened: as §1

ELF3 = molecular target: T7, ELF3 (Homo sapiens, UniProt P78545 1-371)
T7 sequence: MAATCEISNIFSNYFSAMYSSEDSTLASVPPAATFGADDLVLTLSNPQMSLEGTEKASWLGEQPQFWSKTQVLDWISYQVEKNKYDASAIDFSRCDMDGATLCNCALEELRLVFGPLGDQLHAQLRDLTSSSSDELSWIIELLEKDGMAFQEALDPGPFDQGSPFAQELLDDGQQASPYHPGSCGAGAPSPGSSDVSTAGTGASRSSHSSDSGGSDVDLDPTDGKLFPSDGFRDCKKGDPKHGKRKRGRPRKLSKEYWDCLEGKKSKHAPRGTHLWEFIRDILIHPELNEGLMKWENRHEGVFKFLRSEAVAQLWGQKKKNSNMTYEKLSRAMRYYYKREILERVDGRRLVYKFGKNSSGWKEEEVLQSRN
Procedure, shortened: as §1

ETV1 = ETV1 (Homo sapiens, UniProt P50549 1-477)
Procedure, shortened: as §1

ERF = molecular target: T8, ERF (Homo sapiens, UniProt P50548 1-548)
T8 sequence: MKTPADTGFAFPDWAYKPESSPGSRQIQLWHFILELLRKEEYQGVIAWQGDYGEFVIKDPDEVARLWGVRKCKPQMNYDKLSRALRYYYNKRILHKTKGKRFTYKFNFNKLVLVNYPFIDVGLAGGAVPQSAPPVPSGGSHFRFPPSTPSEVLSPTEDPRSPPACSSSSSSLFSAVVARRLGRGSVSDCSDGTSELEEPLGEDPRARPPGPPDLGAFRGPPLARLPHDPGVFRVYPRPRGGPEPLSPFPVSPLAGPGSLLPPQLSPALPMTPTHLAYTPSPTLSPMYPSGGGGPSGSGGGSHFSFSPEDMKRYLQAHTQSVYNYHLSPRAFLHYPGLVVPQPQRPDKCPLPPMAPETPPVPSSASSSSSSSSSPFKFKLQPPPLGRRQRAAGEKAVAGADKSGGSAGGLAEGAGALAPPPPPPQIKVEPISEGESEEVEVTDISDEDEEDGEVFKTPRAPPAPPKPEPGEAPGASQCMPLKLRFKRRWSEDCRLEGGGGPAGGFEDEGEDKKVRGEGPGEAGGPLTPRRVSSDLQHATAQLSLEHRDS
Procedure, shortened: as §1

ETV3L = molecular target: T9, ETV3L (Homo sapiens, UniProt Q6ZN32 1-361)
T9 sequence: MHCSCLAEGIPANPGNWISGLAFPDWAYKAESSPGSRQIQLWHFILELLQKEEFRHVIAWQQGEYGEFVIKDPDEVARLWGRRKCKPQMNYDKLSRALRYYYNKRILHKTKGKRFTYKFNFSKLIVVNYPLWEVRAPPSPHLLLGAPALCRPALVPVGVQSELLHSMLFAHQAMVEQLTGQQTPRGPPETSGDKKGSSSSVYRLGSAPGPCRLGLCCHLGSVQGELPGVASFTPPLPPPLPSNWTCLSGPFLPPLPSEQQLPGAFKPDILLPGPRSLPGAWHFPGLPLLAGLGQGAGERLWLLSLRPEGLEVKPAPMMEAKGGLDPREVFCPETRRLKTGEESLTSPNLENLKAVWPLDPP
Procedure, shortened: as §1

ETV7 = molecular target: T10, ETV7 (Homo sapiens, UniProt Q9Y603 1-341)
T10 sequence: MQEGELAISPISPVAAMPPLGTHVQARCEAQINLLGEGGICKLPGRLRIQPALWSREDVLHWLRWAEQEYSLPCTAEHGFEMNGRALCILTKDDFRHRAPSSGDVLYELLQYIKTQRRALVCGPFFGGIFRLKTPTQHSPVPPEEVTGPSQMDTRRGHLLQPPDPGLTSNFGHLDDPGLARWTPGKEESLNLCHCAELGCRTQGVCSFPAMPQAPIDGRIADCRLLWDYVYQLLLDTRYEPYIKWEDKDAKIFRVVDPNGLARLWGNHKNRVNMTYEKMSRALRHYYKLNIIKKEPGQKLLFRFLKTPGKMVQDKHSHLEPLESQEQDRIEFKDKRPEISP
Procedure, shortened: as §1

ETV3 = molecular target: T11, ETV3 (Homo sapiens, UniProt P41162-2 1-143)
T11 sequence: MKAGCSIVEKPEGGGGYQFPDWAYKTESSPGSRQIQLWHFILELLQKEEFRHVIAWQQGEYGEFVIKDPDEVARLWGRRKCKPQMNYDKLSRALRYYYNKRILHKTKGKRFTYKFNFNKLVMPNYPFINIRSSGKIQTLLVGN
Procedure, shortened: as §1

ETV6 = ETV6 (Homo sapiens, UniProt P41212 1-452)
Procedure, shortened: as §1

EHF = molecular target: T12, EHF (Homo sapiens, UniProt Q9NZC4 1-300)
T12 sequence: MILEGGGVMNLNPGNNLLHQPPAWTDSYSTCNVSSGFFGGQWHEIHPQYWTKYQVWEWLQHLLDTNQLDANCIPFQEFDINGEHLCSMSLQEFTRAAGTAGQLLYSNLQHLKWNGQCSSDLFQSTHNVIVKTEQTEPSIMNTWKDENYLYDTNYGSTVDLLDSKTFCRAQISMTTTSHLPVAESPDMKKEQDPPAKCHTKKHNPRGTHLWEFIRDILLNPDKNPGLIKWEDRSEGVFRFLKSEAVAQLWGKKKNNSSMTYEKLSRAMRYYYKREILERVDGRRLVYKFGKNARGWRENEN
Procedure, shortened: as §1

Chain of ELF4 (Q99607 whole entry): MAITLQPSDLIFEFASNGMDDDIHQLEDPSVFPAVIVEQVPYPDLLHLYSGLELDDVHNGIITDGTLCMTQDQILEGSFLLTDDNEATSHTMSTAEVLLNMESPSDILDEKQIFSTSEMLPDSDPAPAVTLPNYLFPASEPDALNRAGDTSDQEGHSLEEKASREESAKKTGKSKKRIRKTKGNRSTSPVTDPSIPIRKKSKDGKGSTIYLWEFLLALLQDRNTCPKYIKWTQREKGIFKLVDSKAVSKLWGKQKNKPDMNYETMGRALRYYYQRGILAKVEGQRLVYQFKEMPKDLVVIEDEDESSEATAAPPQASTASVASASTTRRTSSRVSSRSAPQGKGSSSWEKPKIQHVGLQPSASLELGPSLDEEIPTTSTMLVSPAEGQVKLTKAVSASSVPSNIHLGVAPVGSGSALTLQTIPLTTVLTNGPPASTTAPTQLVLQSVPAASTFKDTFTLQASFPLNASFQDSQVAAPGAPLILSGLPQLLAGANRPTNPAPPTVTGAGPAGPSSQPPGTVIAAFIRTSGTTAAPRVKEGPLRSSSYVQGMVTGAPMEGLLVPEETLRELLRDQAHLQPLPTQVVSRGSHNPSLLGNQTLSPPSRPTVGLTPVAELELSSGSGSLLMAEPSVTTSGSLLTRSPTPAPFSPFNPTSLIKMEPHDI
Chain of ELF1 (P32519 whole entry): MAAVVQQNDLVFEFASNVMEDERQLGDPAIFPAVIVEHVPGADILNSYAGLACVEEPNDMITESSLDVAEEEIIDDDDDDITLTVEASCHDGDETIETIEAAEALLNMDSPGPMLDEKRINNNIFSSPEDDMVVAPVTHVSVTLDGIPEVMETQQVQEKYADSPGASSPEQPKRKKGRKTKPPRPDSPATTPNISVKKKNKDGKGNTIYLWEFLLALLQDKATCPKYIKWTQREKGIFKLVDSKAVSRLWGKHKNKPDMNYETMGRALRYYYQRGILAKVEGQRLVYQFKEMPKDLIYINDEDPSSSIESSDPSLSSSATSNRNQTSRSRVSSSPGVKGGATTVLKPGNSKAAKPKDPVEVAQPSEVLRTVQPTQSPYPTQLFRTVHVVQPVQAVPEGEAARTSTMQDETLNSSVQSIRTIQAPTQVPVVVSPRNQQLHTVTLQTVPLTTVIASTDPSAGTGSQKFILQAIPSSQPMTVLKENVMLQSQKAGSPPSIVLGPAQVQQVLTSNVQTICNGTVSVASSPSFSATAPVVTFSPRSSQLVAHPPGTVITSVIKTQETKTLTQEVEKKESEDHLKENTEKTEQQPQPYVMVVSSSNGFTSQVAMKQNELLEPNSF
Chain of ETV6 (P41212 whole entry): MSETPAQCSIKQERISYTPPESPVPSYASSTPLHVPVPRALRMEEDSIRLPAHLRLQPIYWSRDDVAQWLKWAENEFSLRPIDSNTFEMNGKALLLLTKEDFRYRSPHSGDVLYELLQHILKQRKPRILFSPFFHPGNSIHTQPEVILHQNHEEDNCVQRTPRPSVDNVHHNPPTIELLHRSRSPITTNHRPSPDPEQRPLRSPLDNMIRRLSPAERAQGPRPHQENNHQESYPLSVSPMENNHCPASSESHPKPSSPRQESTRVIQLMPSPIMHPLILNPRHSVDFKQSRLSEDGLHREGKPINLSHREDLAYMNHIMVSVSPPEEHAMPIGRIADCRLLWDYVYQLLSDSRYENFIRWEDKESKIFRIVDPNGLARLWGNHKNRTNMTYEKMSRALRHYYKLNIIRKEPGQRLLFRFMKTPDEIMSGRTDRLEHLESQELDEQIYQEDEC
Chain of SPIB (Q01892 whole entry): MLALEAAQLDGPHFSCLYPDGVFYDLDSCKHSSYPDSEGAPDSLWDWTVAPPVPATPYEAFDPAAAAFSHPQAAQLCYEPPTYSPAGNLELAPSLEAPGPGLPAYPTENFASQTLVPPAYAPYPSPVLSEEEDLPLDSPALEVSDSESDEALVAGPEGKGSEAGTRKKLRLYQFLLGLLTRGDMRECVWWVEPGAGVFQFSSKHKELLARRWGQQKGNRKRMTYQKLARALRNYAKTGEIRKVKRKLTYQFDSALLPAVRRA
Chain of ETV1 (P50549 whole entry): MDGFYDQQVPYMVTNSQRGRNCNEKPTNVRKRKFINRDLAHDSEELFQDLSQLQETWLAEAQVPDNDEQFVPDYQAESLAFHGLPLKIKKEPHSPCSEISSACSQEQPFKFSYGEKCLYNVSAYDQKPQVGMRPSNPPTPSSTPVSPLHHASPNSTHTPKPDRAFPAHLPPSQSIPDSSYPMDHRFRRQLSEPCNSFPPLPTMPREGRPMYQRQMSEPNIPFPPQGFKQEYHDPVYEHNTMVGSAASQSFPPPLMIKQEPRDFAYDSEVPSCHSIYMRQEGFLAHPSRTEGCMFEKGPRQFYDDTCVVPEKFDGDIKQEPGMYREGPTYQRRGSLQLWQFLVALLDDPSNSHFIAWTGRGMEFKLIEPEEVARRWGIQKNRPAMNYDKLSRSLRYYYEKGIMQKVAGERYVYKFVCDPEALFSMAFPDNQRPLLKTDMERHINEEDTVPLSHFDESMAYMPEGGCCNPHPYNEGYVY

Sequence: TGATTG
- binding signal (FLI1): 1.16 fold enrichment (6-mer frequency, TF over GST control)
- binding signal (ELK1): 1.16 fold enrichment (6-mer frequency, TF over GST control)
- binding signal (ERG): 1.08 fold enrichment (6-mer frequency, TF over GST control)
- binding signal (ELF1): 1.06 fold enrichment (6-mer frequency, TF over GST control)
- binding signal (SPI1): 1.04 fold enrichment (6-mer frequency, TF over GST control)
- binding signal (SPIB): 1.09 fold enrichment (6-mer frequency, TF over GST control)
- binding signal (ELK3): 1.11 fold enrichment (6-mer frequency, TF over GST control)
- binding signal (SPIC): 1.05 fold enrichment (6-mer frequency, TF over GST control)
- binding signal (ELF4): 1.02 fold enrichment (6-mer frequency, TF over GST control)
- binding signal (ETV2): 1.06 fold enrichment (6-mer frequency, TF over GST control)
- binding signal (ELF3): 1.05 fold enrichment (6-mer frequency, TF over GST control)
- binding signal (ETV1): 1.1 fold enrichment (6-mer frequency, TF over GST control)
- binding signal (ERF): 1.13 fold enrichment (6-mer frequency, TF over GST control)
- binding signal (ETV3L): 1.09 fold enrichment (6-mer frequency, TF over GST control)
- binding signal (ETV7): 1.05 fold enrichment (6-mer frequency, TF over GST control)
- binding signal (ETV3): 1.05 fold enrichment (6-mer frequency, TF over GST control)
- binding signal (ETV6): 1.04 fold enrichment (6-mer frequency, TF over GST control)

Sequence: CATGGC
- binding signal (FLI1): 1.1 fold enrichment (6-mer frequency, TF over GST control)
- binding signal (ELK1): 1.02 fold enrichment (6-mer frequency, TF over GST control)
- binding signal (ERG): 1.05 fold enrichment (6-mer frequency, TF over GST control)
- binding signal (ELF1): 1.02 fold enrichment (6-mer frequency, TF over GST control)
- binding signal (EHF): 1.02 fold enrichment (6-mer frequency, TF over GST control)
- binding signal (SPI1): 1.04 fold enrichment (6-mer frequency, TF over GST control)
- binding signal (ELK3): 1.04 fold enrichment (6-mer frequency, TF over GST control)
- binding signal (SPIC): 1.05 fold enrichment (6-mer frequency, TF over GST control)
- binding signal (ELF4): 1.02 fold enrichment (6-mer frequency, TF over GST control)
- binding signal (ETV2): 1.04 fold enrichment (6-mer frequency, TF over GST control)
- binding signal (ETV3L): 1.02 fold enrichment (6-mer frequency, TF over GST control)
- binding signal (ETV7): 1.07 fold enrichment (6-mer frequency, TF over GST control)
- binding signal (ETV3): 1.05 fold enrichment (6-mer frequency, TF over GST control)
- binding signal (ETV6): 1 fold enrichment (6-mer frequency, TF over GST control)
